Experimental data as given in PubChem BioAssay (NCI).
Compounds without any hit were thinned out: in the full panel of roughly 79,000, 15% have a hit. Rule as the data show it: active = growth inhibition above about 70%; inactive = the rest.

What was measured:
[1] = NCI Yeast Anticancer Drug Screen. Data for the rad50 strain (AID 155);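 also: 0% = growth of vehicle-only cultures of the same strain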; details: S. cerevisiae rad50 strain growth inhibition; at 50.0 µM; active compounds read high
Outline: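 Yeast carrying a defined DNA repair defect were exposed to test compounds, and growth was compared with vehicle-treated controls to give percent inhibition.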

[2] = NCI Yeast Anticancer Drug Screen. Data for the mec2-1 strain (AID 157); details: S. cerevisiae mec2-1 strain, at 50.0 µM, active compounds read high
Outline: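 mec2-1 yeast strain, carrying an alteration in DNA damage repair or cell cycle control, was exposed to compounds; growth inhibition was measured relative to vehicle-treated controls.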

[3] = NCI Yeast Anticancer Drug Screen. Data for the sgs1 mgt1 strain (AID 161);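 also: 0% = growth of cultures given vehicle only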; details: S. cerevisiae sgs1 mgt1 strain, at 50.0 µM, active compounds read high
Outline: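 Percent growth inhibition was derived by comparing compound-exposed mutant yeast with vehicle-exposed cultures. The strain carries alterations in DNA damage repair.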

[4] = NCI Yeast Anticancer Drug Screen. Data for the cln2 rad14 strain (AID 165);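 also: 0% = growth equal to vehicle treated cultures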; details: S. cerevisiae cln2 rad14 strain, at 50.0 µM, active compounds read high
Outline: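 Yeast carrying cln2 and rad14 alterations (cell cycle control and DNA damage repair) were exposed to compounds. Growth inhibition was measured against vehicle-treated controls.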

[5] = NCI Yeast Anticancer Drug Screen. Data for the bub3 strain (AID 167); details: S. cerevisiae bub3 mutant strain, at 50.0 µM, active compounds read high
Outline: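 Compounds were applied to a genetically altered yeast strain carrying a cell-cycle control defect. Growth inhibition was scored against vehicle-treated controls.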

[6] = NCI Yeast Anticancer Drug Screen. Data for the mlh1 rad18 strain (AID 175); details: S. cerevisiae mlh1 rad18 strain growth inhibition; at 50.0 µM; active compounds read high
Outline: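 Growth inhibition of the yeast strain was measured after compound exposure and expressed relative to vehicle-treated controls. The strain carries defined defects in DNA damage repair.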

Measured: growth inhibition

NS(=O)(=O)c1ccc(NC(=S)/N=C/c2c(O)c3ccccc3oc2=O)cc1
inactive: [1] 6.2% | [2] -4.45% | [3] 16.3% | [4] -18.9% | [5] -10.4% | [6] 12.6%

N#CC(C(=O)C(=O)Nc1cccc(Cl)c1)c1ccccc1 (stereo not given)
inactive: [1] -4.55% | [2] -6.9% | [3] -19% | [4] -89.1% | [5] -11.8% | [6] -4.2%

Cc1ccc(-c2nn[nH]n2)cc1[N+](=O)[O-]
inactive: [1] 5.65% | [2] 8.6% | [3] -0.65% | [4] -11% | [5] -21.9% | [6] 16.1%

CC1(Br)CC2=C(CC1(C)Br)C(=O)C(c1ccccc1)=C(c1ccccc1)C2=O (stereo not given)
inactive: [1] 9.25% | [2] 17.1% | [3] 39.2% | [4] 25% | [5] 12.3% | [6] 23.4%

CC1(C)OCC(C(O)C2OC(C)(C)OC2/C=N\O)O1 (stereo not given)
inactive: [1] -3.9% | [2] -18% | [3] -0.2% | [4] -0.5% | [5] -1.45% | [6] -17%

C[CH2][Ge]([CH2]C)[CH2]C.C[CH2][Ge]([CH2]C)[CH2]C
inactive: [1] 6.5% | [2] 0.35% | [3] -2.45% | [4] -25.4% | [5] 0.9% | [6] -3%

O/N=C1\CCC2CCCCC12 (stereo not given)
inactive: [1] 27.5% | [2] 14.5% | [3] 2.55% | [4] 19.1% | [5] 1.05% | [6] 24.9%

CCOC(=O)/C=C/C(=O)O.[Cu+2]
inactive: [1] 5.2% | [2] -14.3% | [3] -4% | [4] -13.7% | [5] -17.2% | [6] 11.9%

CC1(C)[C@@H]2CC[C@](C)(O)[C@H]1C2
inactive: [1] 0.45% | [2] -1.05% | [3] -1.65% | [4] 8.5% | [5] -3.15% | [6] 2.3%

CC12CCC3c4ccc(OC(=O)c5ccc([N+](=O)[O-])cc5)cc4CCC3C1CCC2=O (stereo not given)
inactive: [1] 13.8% | [2] -6.95% | [3] -6.45% | [4] 5.75% | [5] -0.65% | [6] -1.75%

COC(=O)C1(C)CCCC2(C)C1CCC13OC(=O)C(C(C)C)(CC21)C3O (stereo not given)
inactive: [1] -3.6% | [2] -28.3% | [3] -10.8% | [4] -33.7% | [5] -1.45% | [6] -28.8%

Cn1nc(Br)c(=O)n(C)c1=O
inactive: [1] -17.9% | [2] -11.1% | [3] -14.8% | [4] -3.15% | [5] 1.7% | [6] -10.4%

O=C(Nc1ccccc1)Oc1cccc(-c2ccc(-c3ccccc3)cc2)c1
inactive: [1] 29.4% | [2] 6.5% | [3] 33.7% | [4] 18.9% | [5] 49.5% | [6] 18.2%

O=C1CC2C(=O)N(Cc3ccccc3)C1C(S(=O)(=O)c1ccccc1)C2S(=O)(=O)c1ccccc1 (stereo not given)
inactive: [1] 10.4% | [2] 9.4% | [3] 2.75% | [4] 26.9% | [5] -8.7% | [6] 23.9%

CC(=O)NNc1nc(C)c(C(=O)NNC(=O)C(=O)Nc2ccc([N+](=O)[O-])cc2[N+](=O)[O-])s1
inactive: [1] 6.45% | [2] -5.65% | [3] -30.9% | [4] 32.9% | [5] 24.1% | [6] 14.8%

O=C(c1ccc(F)cc1)C1CC1
inactive: [1] 3.7% | [2] -17.8% | [3] 19% | [4] 9.3% | [5] -0.95% | [6] 2.25%

O=C(O)CC(c1ccccc1Cl)C(CC(=O)O)c1ccccc1Cl (stereo not given)
inactive: [1] 5.55% | [2] -1.55% | [3] -2.55% | [4] 11.6% | [5] -1.05% | [6] 3.4%

Cc1cccc(Cl)c1OCC(=O)Nc1ccccc1
inactive: [1] 20.9% | [2] 10.1% | [3] 20.8% | [4] 0.8% | [5] 58.6% | [6] -3.65%

O=C(O)c1ccc(-c2c3ccc(=O)cc-3oc3cc(O)ccc23)cc1
inactive: [1] 18% | [2] -30.1% | [3] 6.05% | [4] 22.1% | [5] 23.9% | [6] 20.4%

CCOC(=O)CCCCCCCCCCCCC1C=CCC1 (stereo not given)
inactive: [1] -19.1% | [2] -41.4% | [3] -3.45% | [4] -28.6% | [5] -49.1% | [6] -21.3%
